The panel holds about 83,000 compounds, 20% with a hit somewhere; the sample as a whole holds those more often.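 Results are percent growth after 48 hours of single-concentration exposure. 100 means growth as in untreated cells, lower positive values show inhibition; negative values down to -100 show cell death.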 Unmarked numbers belong to inactive results. Activity calls are given as the source filed them. How the source made its calls: active means growth percent below 10; inactive means the rest.
Columns and labels:
Assay in all cases: NCI-60 one-dose screen, 48 h (100 = growth as untreated, 0 = no growth, -100 = all killed)
Conditions in all cases: 10 µM unless noted
[1] = test system: HCT-15 colon
[2] = test system: HT29 colon
[3] = test system: SNB-75 CNS
[4] = test system: SNB-19 CNS
[5] = test system: U251 CNS
[6] = test system: PC-3 prostate
[7] = test system: SK-MEL-5 melanoma
[8] = test system: UACC-62 melanoma
[9] = test system: LOX IMVI melanoma
[10] = test system: SK-MEL-28 melanoma

Row | Structure (SMILES) | growth [1] | growth [2] | growth [3] [%] | growth [4] | growth [5] | growth [6] | growth [7] | growth [8] | growth [9] | growth [10] [%]
1 | CN1C(=O)C(C2=NNC(c3ccccc3C(=O)O)C2)C(=O)N(C)C1=O (stereo not given) | 106% | 98.5% | 85.4 | 92.9% | 98.1% | 95.6% | 108% | 96.2% | 101% | 123
2 | COc1cccc(-c2nc3sccn3c2-c2ccnc(NCCN3CCCN(C)S3(=O)=O)n2)c1 | 68% | 50.6% | 62.5 | 123% | 99.9% | 87.2% | 84.1% | 15.2% | 45.2% | 53
3 | O=C1OCC2=C1C(c1ccccc1)c1cc3c(cc1N2CCO)CCC3 (stereo not given) | 14.1% | 6.75% (active) | 64.4 | -12.2% (active) | 12% | 15.7% | -29.2% (active) | 31.7% | 28.5% | 42.7
4 | S=C(Nc1ccc(Cl)cc1)Nc1ccc(Cl)cc1 (tested in a mixture with another compound) | 9.22% (active) | 1.05% (active) | 16.8 | 24.7% | -36.6% (active) | 3.81% (active) | -61.3% (active) | 13.8% | 5.65% (active) | 25.8
5 | ClC1=NC(Cl)C(Cl)=N/C1=N\c1ncn[nH]1 (stereo not given) | -71.9% (active) | -62.8% (active) | 68.9 | 111% | -50.5% (active) | 20.3% | 74.1% | 83.6% | -50.7% (active) | 15.1
6 | NS(=O)(=O)c1ccc(CCn2c(SCC(=O)N/N=C/c3ccccc3O)nc3ccccc3c2=O)cc1 | 59.9% | 10% (active) | 23.8 | 49.1% | 26.8% | 36.1% | 30.5% | 48.8% | 43.9% | 76.5
7 | O=C(/C=C/c1ccc(F)cc1)N1CCN(C(=O)/C=C/c2ccc(C(F)(F)F)cc2)CC1 | 104% | 101% | 119 | 103% | 107% | 117% | 98.9% | 96.6% | 111% | 106
8 | CCCCCCCCCCCCCCCCCC1=NCCN1CCO | 61.7% | 61.5% | 80.6 | 95.5% | 75.6% | 63.6% | 106% | 92% | -47.2% (active) | 89.4
9 | CC(=O)c1ccc(N2C(=O)c3ccc(Oc4ccccc4)cc3C2=O)cc1 | 111% | 104% | 108 | 105% | 108% | 91.2% | 103% | 98.9% | 103% | 111
10 | CC(C)(C)OC[C@@H]1N=C(c2ccc(Br)cc2)Nc2nc3ccccn3c2C1=O | 44.1% | 21.8% | 77.4 | 76.5% | 63.5% | 53.4% | 38.4% | 53.6% | 58.7% | 68.6
11 | COc1cccc(/C=N\Nc2ccc([N+](=O)[O-])cn2)c1O | 29.7% | 99.1% | 83.1 | 50.9% | 21.7% | 97.5% | 49.8% | 54.7% | 36.9% | 83.5
12 | Clc1cc2nc(-c3ccccc3)c(-c3ccccc3)nc2cc1Cl | 88.7% | 88.5% | 87.9 | 102% | 95.7% | 77.3% | 89.4% | 84.7% | 86.2% | 101
13 | O=C(Cc1ccc([N+](=O)[O-])cc1)Oc1ccccc1 | 104% | 104% | 102 | 103% | 107% | 93.1% | 105% | 101% | 107% | 112
14 | O=c1c2cc(Br)cc(Br)c2nc(-c2ccc(Cl)cc2)n1/N=C\c1ccccc1F | 88.3% | 77.3% | 13.7 | 68.8% | 55.1% | -87.1% (active) | 89.4% | 70.7% | 70.3% | 98.4
15 | Cn1cnc([N+](=O)[O-])c1S(=O)(=O)Oc1cccc2ccccc12 | 1.87% (active) | 10.9% | 83.2 | 98.8% | 57.6% | 57.4% | 93% | 80.7% | -45.1% (active) | 85.1
16 | C/C(=N\NC(=O)CSc1nc2ccccc2c(=O)n1CCc1ccc(S(N)(=O)=O)cc1)c1ccc(Br)cc1 | 94.7% | 44.7% | 84.7 | 63.9% | 8.33% (active) | 44.9% | 61.5% | 79% | 63.3% | 79.7
17 | COc1cc(-c2nc(-c3ccc(-c4nc5ccc(F)cc5[nH]4)cc3)no2)cc(OC)c1OC | 19.4% | 9.19% (active) | 76.6 | 73.1% | 46.1% | 6.63% (active) | 20.7% | 20.9% | 24.8% | 60.6
18 | Cc1cc(-c2ccccc2)on1 | 101% | 106% | 99.2 | 104% | 108% | 97.7% | 109% | 110% | 99.4% | 109
19 | O=C(Nc1cccc(Cl)c1)Nc1ccccc1Cl | 93.6% | 80.8% | 89.4 | 102% | 87.3% | 57.1% | 102% | 63.7% | 89.1% | 95.4
20 | C#CCNc1nc(NCCNC(=O)CCl)nc(N(C)CCCCc2ccccc2)n1 | 92.4% | 109% | 104 | 99.3% | 98.6% | 107% | 53.8% | 91.7% | -12.5% (active) | 104
21 | c1ccc(-c2nnn(-c3ccccc3)n2)cc1 | 114% | 104% | 90.4 | 101% | 99.1% | 103% | 104% | 94.1% | 116% | 110
22 | CC1=C(O)C(=O)CC1 | 108% | 101% | 97.9 | 101% | 100% | 80.9% | 99.5% | 110% | 99.7% | 100
23 | COc1cc(OC)c2sc(-c3ccc(-n4cncc4-c4ccc(OC)c(N)c4)cc3)nc2c1 | 73.9% | 74.3% | 81.8 | 80.1% | 67.2% | 50.4% | 53.1% | 85.6% | 90.2% | 104
24 | CC(C)CCSc1nc(-c2ccc(F)cc2)c(C#N)c(N2CCN(C)CC2)n1 | 83.6% | 82.2% | 73 | 91.7% | 77.6% | 65% | 90.4% | 87.2% | 77.6% | 96.5
25 | COc1cc(C)c(Cl)cc1C1=NN(c2ccc(S(N)(=O)=O)cc2)C(/C=C/c2ccccc2)C1 (stereo not given) | 35.1% | 23.2% | 65.2 | 38.6% | 18.3% | 7.54% (active) | 64.9% | 39.8% | 51.6% | 88.1
26 | O=S1(=O)NCCN1CCNc1nccc(-c2c(-c3cccc(O)c3)nc3sccn23)n1 | 127% | 71.6% | 73.3 | 122% | 120% | 78.5% | 94.4% | 6.31% (active) | 55% | 31.3

— PubChem BioAssay (NCI)
